Marburg entry inh: blocks Marburg virus binding to or entry into cells | Marburg virus pseudotyped entry inhibition, cell reporter | Potency, µM (top dose mostly 37.8 µM), inactives show top-dose activity change, negative = inhibition, usual class: inhibitors | actives 1.8% (n = 300,000); calls by dose curve; tested in HEK293 cells; further: potency means the concentration at half of the fitted maximal effect; on the % scale 0 is the no-effect control and ±100 the full control effect
Cycloheximide cs: counter-screen hit for Shiga toxin inhibitors, cycloheximide; max response, %; AID 2314; cell reporter, cycloheximide protein synthesis inhibition counterscreen; actives 12% (n = 300,000); in the data active means max response mostly above about 13%, no sharp cut-off; inactive means mostly below about 14%; further: read at 38.3 µM for the half of the compounds with a filed dose; 0% is about no effect
Shiga inhibitor: Shiga toxin inhibition; actives 9.2% (n = 290,000); AID 2315; inhibition, % at 38.7 µM; Vero cells, Shiga toxin protein synthesis inhibition reporter; in the data active means inhibition mostly above about 28%, no sharp cut-off; inactive means mostly below about 43%; further: 0% is about no effect
LASV entry inh: inhibitors of Lassa virus binding or cell entry; Lassa virus pseudotype entry inhibition, cell reporter; Potency, µM (top dose mostly 37.9 µM), for inactives: top-dose activity change, negative = inhibition, hits mostly inhibitors; actives 1.2% (n = 300,000); AID 540256; calls by dose curve; tested in HEK293 cells; further: potency means the concentration at half of the fitted maximal effect; on the % scale 0 is the no-effect control and ±100 the full control effect; nearly all actives have a fitted effect of over 50% in size
The depositor's hits bear a star; ? = inconclusive; / = no result given; + = active, no number; [ ] = another dose, or the depositor's remark. This is a sample that favours compounds with a hit; in the whole collection about 12% have one here.

SMILES	Marburg entry inh	Cycloheximide cs	Shiga inhibitor	LASV entry inh
NC(=O)c1ccc(NC(=O)COC(=O)/C=C/c2ccc3c(c2)OCO3)cc1	/	26.1*	66.0*	/
CCOC(=O)c1sc(N)c(C(=O)OC)c1C	16.1%[46.1 µM]	33.1*	64.2*	6.3%
O=C(N/N=C/c1cccs1)C(O)c1ccccc1 (centres undefined)	/	-1.2	19.6	/
Cc1cc(OCc2nc3ccccc3s2)ccc1N	?	59.4*	111.7*	?
CN1CCN(C(=O)CNC(=O)c2cccs2)CC1	1.7%	/	/	22.0%
O=C(O)c1ccc(NC(=S)NC(=O)c2ccc(-c3ccccc3)cc2)cc1	?	44.9*	47.6	5.4%[46.1 µM]
COc1ccc(C2C3C=CCC(c4cccc(/C=C/c5ccccc5)c4)C3C(=O)N2Cc2ccccc2)cc1Cl (centres undefined)	/	36.3*	35.9*	/
COc1ccc(Cl)cc1C(=O)NNC1CC(=O)N(Cc2ccc(Cl)cc2)C1=O (centres undefined)	-13.7%	-1.1	7.9	0.1%
COc1ccc(-c2nnc(-c3ccc(C)cc3)o2)cc1	?	19.4*	82.2*	20.9%[46.1 µM]
Cc1ccc(-c2nc3cc(N)ccc3o2)c(C)c1	?	33.2*	66.0*	?
CCOC(=O)C1CN(S(=O)(=O)c2cccc(C(F)(F)F)c2)c2cc(CC(=O)OC)ccc2O1 (centres undefined)	13.4%	8.8	-3.0	0.7%
O=C(CSc1ccc(-c2ccccn2)nn1)N1CCCCC1	3.2%[46.1 µM]	30.8*	72.1*	-0.7%
O=C(NC(=S)Nc1ccc(F)cc1)c1ccc2c(c1)OCCO2	?	70.5*	101.5*	13µM*
CCC(=O)C1CCCN(C(=O)c2cccc(OC3CCN(S(C)(=O)=O)CC3)c2)C1 (centres undefined)	10.7%[46.1 µM]	/	/	-11.8%[46.1 µM]
CCc1ccccc1NC(=O)c1noc(C(C)C)c1[N+](=O)[O-]	-8.5%[46.1 µM]	5.2	20.8	?
COc1ccccc1-c1nn(CCC(=O)Nc2ccccc2)c2nc(C)cc(C)c12	-0.5%[46.1 µM]	/	/	-27.5%[46.1 µM]
O=C(COc1ccccc1)NCCn1ccc2ccccc21	2.4%	4.9	8.5	33.6%
CCOC(=O)NC(=O)CSc1nc(-c2ccc(C)c(C)c2)cn1-c1ccccc1	?	62.9*	130.8*	-15.8%
CN1CCSc2ccc(C(=O)Nc3cccc(F)c3)cc21	?	55.2*	52.7*	?
COc1cccc(C(C(=O)NC(C)(C)C)N(Cc2ccc(F)cc2)C(=O)CCC(=O)Nc2cc(C)on2)c1OC (centres undefined)	-1.5%[46.1 µM]	-2.0	-14.5	-20.8%
O=Cc1ccc(N2Cc3ccccc3C2)cc1	1.26µM*	18.4*	56.9*	?
Cn1c2ccccc2c(=O)c2c(=O)n(C3CCCCC3)c(-c3ccco3)nc21	?	-4.8	-5.4	4.0%
CC(C)CC(=O)N1CCN(C(=O)c2ccc(F)cc2)CC1	18.0%[46.1 µM]	-0.3	-7.2	3.6%[46.1 µM]
O=[N+]([O-])c1ccc(OC/C=C2\Oc3ccc([N+](=O)[O-])cc3C2N2CCOCC2)cc1 (centres undefined)	?	1.4	-3.5	?
O=C(Nc1ccc2ccccc2c1)c1cccnc1	?	46.7*	+	-22.6%
SMILES	Marburg entry inh	Cycloheximide cs	Shiga inhibitor	LASV entry inh
COc1ccc(N2C(=O)NC(=O)/C(=C/c3ccc4c(c3)Cc3ccccc3-4)C2=O)cc1	/	28.7*	33.9	/
CC(=O)c1oc2ccccc2c1N	7.6%	0.4	-2.1	0.6%
COc1cccc(/C=N/N=C(\N)c2nonc2N)c1O	?	35.3*	115.7*	3.0%
Oc1ccccc1C1NN=C(c2ccccc2)S1 (centres undefined)	?	33.2*	56.1*	?
O=C(Cn1c(=O)n(Cc2ccco2)c(=O)c2oc3ccccc3c21)Nc1ccc(F)c(Cl)c1	/	/	/	-8.5%[46.1 µM]
COc1ccc(C2C(C(=O)c3cccs3)=C(O)C(=O)N2CCN2CCOCC2)c(OC)c1 (centres undefined)	/	7.3	-7.5	/
COc1cn(-c2ccccc2)nc1C(=O)Nc1ccccc1	?	46.9*	81.7*	/
CC(C)Oc1ccccc1C1CC(=O)Nc2cc3c(cc21)OCO3 (centres undefined)	6.51µM*	-1.2	-12.9	?
Cc1ccc2oc(C(=O)N(Cc3sccc3C)C3CCS(=O)(=O)C3)c(C)c2c1 (centres undefined)	3.16µM*	/	/	?
CCOC(=O)c1cccc(NS(=O)(=O)c2c(C)nc3sc(C)cn3c2=O)c1	/	/	/	15.9%[46.1 µM]
CCn1nc(C(=O)Nc2nc3ccccc3[nH]2)c2ccccc2c1=O	?	-2.7	10.7	3.6%
Cc1ccc(NC(=O)C2CCN(S(=O)(=O)c3ccc4[nH]c(=O)ccc4c3)CC2)cc1C	/	/	/	5.9%[46.1 µM]
Cc1cccc(NC(=O)c2oc3ccccc3c2NC(=O)c2cc(=O)c3ccc(C)cc3o2)c1	0.4%[46.1 µM]	/	/	-0.7%[46.1 µM]
Cc1cc(C)n(CCc2nc(-c3cccs3)cs2)n1	5.4%	11.5	40.1*	-10.2%
COc1ccc(NC(=O)N2CCOCC2)cc1	/	-1.2	/	/
O=C(NNc1cccc(Cl)n1)c1c(Cl)cccc1Cl	5.8%	-6.8	-10.8	26.7%
Cc1cc(O)c(C(=O)/C=C/c2ccc(C(C)C)cc2)c(=O)o1	/	52.7*	66.3*	/
O=C(Nc1ccc(-c2ccc3nncn3n2)cc1)C1CCCC1	?	22.2*	86.7*	10.1%[46.1 µM]
COc1cc(C(=O)NC(=S)Nc2ccc(Cl)cn2)cc(OC)c1OC	/	0.7	1.3	/
O=C(COc1ccc2ccc(=O)oc2c1)NCc1ccccn1	/	-2.4	-10.8	/
Cc1cc(C)nc(NN2C(=O)C=CC2=O)n1	/	5.0	17.7	/
O=C(NN=C1C[C@@H](O)[C@H](O)[C@H]2[C@@H]3C(=O)N(C[C@@H]4CCCO4)C(=O)[C@@H]3CC[C@@H]12)OCc1ccccc1	-4.7%[14.2 µM]	/	/	?
COc1cc(NC(=O)C2CC2)c(OC)cc1NC(=O)CCC(=O)NC1CCN(Cc2ccccc2)CC1	0.6%[46.1 µM]	-1.1	-9.3	17.7%
COc1ccc(N2CC(=O)N(c3ccccc3)C2=S)cc1	10.4%	27.0*	32.1	-3.8%
CCCNC(=O)c1ccc(C)c(NC(=O)C2=C(C)OCCS2)c1	4.4%[46.1 µM]	-0.6	-7.0	10.3%[46.1 µM]
SMILES	Marburg entry inh	Cycloheximide cs	Shiga inhibitor	LASV entry inh
COc1c(C)c2c(c(O)c1CC=C(C)CCC(=O)OCCN1CCOCC1)C(=O)OC2	/	-3.4	-0.8	/
O=C(O)c1ccc2c(c1)ncn2C1CCCC1	/	47.8*	113.6*	/
Nc1nc(SCC(=O)NCc2ccccc2)n[nH]1	2.6%	-2.0	-9.4	0.8%
Cc1cccc(/C=C/c2nc3ccccc3c(=O)[nH]2)c1	?	29.4*	112.1*	3.55µM*
CC(=O)N1N=C(c2ccc(C)cc2)OC1c1ccc(Br)cc1 (centres undefined)	?	17.4*	29.8	29.4%
COc1ccccc1N1CCN(/N=C(\C)c2ccc(O)cc2)CC1	/	28.1*	43.4*	/
Cc1cccc(N/C(=N/S(=O)(=O)c2ccccc2)c2ccccc2)n1	8.4%[46.1 µM]	15.0*	50.3	0.2%[46.1 µM]
O=C(NCc1ccco1)c1cc(-c2ccccc2)nc2ccccc12	?	23.7*	53.1	11.3%
CCOC(=O)CSc1nnc(CSc2nc3ccccc3s2)n1C	-2.4%	6.0	7.4	0.8%
NC(=O)C1(N2CCCCC2)CCN(Cc2ccc(Br)cc2)CC1	/	25.9*	13.4	/
CC(C)c1onc(C(=O)N(C)C2CCCCC2)c1[N+](=O)[O-]	18.5%[46.1 µM]	25.7*	23.0	25.7%[46.1 µM]
Cc1cc(Cl)cc2sc(NC(=O)c3ccco3)nc12	/	51.4*	50.1*	/
CN1CCC2(CC1)Nc1nc(SCc3ccc(Cl)cc3)nn1C1=C2CN(C)CC1	?	-8.9	-7.6	14.1µM*
